Measured values from article PMC7862700, “An all-to-all approach to the identification of sequence-specific readers for epigenetic DNA modifications on cytosine”.

Legend:
Assay in all cases: DAPPL (digital affinity profiling via proximity ligation, sequencing); 10 mM Tris-HCl pH 7.5, 50 mM NaCl, 1 mM DTT, 4% glycerol, room temperature, 30 min; GST-TFs on glutathione beads, 16-mer random dsDNA library, 0.1% formaldehyde crosslink after washing; high values mean tight binding
FLI1 = molecular target: T1, FLI1 (Homo sapiens, UniProt Q01543 1-452); conditions: protein: recombinant; tags: N-terminal GST; dsDNA, one strand shown
T1 sequence: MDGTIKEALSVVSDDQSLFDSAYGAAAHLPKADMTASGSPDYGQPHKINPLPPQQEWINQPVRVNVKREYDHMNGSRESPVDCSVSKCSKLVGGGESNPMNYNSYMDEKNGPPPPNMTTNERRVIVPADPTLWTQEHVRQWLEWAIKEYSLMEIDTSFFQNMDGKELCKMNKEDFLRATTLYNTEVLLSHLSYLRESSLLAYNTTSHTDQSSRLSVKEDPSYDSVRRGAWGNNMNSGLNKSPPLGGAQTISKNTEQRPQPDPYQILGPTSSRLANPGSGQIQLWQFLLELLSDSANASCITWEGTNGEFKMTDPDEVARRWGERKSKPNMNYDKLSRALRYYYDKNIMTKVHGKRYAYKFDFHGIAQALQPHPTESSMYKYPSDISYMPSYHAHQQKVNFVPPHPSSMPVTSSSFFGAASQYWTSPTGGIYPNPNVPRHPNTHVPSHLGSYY
How it was run: (§1)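 In yeast, human transcription factors were expressed with a GST fusion, then pulled down on glutathione beads and given DNA barcodes. Pooled with a tag-only sample, they were exposed to 200 nmole of a 16-mer random double-stranded DNA library (Tris/NaCl/DTT/glycerol buffer, room temperature, 30 min), washed, crosslinked with 0.1% formaldehyde, proximity-ligated using BsaI/T4 ligase for 1 h at 37 °C, PCR-amplified and read on an Illumina NextSeq500. Each hexamer's frequency of reads for a factor, divided by the matching frequency for the tag-only sample, gives the binding signal.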

ELK1 = molecular target: T2, ELK1 (Homo sapiens, UniProt P19419 1-428); conditions: protein: recombinant; tags: N-terminal GST; dsDNA, one strand shown
T2 sequence: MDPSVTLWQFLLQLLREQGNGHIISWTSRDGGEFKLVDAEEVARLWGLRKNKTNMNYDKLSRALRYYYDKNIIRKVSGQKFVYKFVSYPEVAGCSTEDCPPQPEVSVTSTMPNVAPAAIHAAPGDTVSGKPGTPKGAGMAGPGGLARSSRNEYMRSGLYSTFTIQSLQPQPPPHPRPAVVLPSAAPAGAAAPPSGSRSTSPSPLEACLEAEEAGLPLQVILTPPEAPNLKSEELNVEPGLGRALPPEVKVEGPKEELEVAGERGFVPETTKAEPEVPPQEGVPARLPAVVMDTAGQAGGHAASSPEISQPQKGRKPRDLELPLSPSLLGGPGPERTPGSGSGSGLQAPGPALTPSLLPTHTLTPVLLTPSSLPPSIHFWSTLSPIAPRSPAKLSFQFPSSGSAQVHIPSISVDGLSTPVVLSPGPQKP
How it was run: as §1

GABPA = molecular target: T3, GABPA (Homo sapiens, UniProt Q06546 1-454); conditions: protein: recombinant; tags: N-terminal GST; dsDNA, one strand shown
T3 sequence: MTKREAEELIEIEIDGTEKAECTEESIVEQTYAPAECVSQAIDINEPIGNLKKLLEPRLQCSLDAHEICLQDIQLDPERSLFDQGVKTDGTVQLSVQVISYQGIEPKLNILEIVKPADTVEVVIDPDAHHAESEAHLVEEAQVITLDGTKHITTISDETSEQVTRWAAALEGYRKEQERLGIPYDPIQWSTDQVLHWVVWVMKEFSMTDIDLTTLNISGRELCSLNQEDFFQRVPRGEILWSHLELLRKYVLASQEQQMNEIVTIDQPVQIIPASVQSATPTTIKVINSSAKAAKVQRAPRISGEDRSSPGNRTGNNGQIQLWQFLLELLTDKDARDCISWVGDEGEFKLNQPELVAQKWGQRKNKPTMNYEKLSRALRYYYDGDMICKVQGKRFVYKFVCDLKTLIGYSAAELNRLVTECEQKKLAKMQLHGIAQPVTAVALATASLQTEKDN
How it was run: as §1

ERG = molecular target: T4, ERG (Homo sapiens, UniProt P11308 1-479); conditions: protein: recombinant; tags: N-terminal GST; dsDNA, one strand shown
T4 sequence: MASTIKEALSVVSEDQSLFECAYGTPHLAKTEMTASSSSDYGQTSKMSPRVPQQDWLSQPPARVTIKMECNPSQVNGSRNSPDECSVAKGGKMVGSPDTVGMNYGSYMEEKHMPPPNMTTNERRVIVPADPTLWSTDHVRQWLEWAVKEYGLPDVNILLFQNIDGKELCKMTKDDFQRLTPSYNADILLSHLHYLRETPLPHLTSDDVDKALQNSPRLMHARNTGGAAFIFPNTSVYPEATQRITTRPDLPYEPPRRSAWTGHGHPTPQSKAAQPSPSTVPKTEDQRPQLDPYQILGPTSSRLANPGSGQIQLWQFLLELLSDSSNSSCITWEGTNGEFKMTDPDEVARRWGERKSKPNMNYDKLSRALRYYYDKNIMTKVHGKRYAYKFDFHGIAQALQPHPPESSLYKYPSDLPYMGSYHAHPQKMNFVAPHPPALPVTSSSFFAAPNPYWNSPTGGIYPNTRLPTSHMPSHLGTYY
How it was run: as §1

ELF1 = ELF1 (Homo sapiens, UniProt P32519 1-619); conditions: protein: recombinant; tags: N-terminal GST; dsDNA, one strand shown
Sequence of ELF1 (P32519 whole entry): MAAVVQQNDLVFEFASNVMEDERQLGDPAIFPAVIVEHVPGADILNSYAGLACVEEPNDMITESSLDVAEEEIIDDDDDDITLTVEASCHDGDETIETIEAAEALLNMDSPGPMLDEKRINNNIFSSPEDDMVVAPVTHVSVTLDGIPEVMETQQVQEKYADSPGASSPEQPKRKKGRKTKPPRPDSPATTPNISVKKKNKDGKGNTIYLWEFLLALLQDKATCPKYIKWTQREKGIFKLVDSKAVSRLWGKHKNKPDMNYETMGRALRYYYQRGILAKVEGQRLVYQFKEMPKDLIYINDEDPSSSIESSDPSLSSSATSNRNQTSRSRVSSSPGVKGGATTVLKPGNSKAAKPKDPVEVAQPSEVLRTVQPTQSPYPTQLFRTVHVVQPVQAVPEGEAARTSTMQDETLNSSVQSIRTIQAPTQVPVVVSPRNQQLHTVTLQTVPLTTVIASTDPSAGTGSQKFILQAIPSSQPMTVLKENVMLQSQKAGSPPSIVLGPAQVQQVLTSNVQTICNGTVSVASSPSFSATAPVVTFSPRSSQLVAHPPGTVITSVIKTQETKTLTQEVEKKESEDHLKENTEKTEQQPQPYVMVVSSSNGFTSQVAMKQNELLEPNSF
How it was run: as §1

EHF = molecular target: T5, EHF (Homo sapiens, UniProt Q9NZC4 1-300); conditions: protein: recombinant; tags: N-terminal GST; dsDNA, one strand shown
T5 sequence: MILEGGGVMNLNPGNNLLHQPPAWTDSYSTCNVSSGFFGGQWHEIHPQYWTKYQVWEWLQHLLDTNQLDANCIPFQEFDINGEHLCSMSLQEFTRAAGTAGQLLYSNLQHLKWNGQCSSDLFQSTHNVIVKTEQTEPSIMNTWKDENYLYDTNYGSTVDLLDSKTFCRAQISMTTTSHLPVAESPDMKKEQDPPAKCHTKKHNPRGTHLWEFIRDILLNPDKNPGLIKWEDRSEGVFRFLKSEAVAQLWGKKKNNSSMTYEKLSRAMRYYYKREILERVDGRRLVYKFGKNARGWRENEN
How it was run: as §1

SPI1 = SPI1 (Homo sapiens, UniProt P17947 1-270); conditions: protein: recombinant; tags: N-terminal GST; dsDNA, one strand shown
How it was run: as §1

SPIB = SPIB (Homo sapiens, UniProt Q01892 1-262); conditions: protein: recombinant; tags: N-terminal GST; dsDNA, one strand shown
Sequence of SPIB (Q01892 whole entry): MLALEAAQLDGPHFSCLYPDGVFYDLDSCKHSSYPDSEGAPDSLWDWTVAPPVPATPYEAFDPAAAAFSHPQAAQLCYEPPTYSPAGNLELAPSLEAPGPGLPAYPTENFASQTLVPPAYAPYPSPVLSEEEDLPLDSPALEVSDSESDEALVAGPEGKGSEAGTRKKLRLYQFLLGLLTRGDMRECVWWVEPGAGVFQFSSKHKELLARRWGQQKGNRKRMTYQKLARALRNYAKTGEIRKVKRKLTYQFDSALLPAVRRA
How it was run: as §1

ELK3 = molecular target: T6, ELK3 (Homo sapiens, UniProt P41970 1-407); conditions: protein: recombinant; tags: N-terminal GST; dsDNA, one strand shown
T6 sequence: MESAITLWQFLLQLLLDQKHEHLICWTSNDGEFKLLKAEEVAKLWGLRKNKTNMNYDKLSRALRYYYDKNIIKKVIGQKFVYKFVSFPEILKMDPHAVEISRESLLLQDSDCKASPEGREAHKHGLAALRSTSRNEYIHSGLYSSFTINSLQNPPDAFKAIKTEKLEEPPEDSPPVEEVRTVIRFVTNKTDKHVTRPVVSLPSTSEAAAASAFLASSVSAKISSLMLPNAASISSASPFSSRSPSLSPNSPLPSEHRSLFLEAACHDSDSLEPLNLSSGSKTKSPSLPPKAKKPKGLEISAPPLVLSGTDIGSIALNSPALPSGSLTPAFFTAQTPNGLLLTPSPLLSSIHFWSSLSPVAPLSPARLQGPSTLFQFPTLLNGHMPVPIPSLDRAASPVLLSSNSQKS
How it was run: as §1

FEV = molecular target: T7, FEV (Homo sapiens, UniProt Q99581 1-238); conditions: protein: recombinant; tags: N-terminal GST; dsDNA, one strand shown
T7 sequence: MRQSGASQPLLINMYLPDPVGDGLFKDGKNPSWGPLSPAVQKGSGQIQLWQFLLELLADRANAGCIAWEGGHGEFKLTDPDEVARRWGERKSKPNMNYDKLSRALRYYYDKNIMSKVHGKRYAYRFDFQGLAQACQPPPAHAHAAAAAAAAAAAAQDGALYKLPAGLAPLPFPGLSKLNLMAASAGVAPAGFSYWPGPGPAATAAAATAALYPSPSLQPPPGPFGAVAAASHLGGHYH
How it was run: as §1

ETV5 = ETV5 (Homo sapiens, UniProt P41161 1-510); conditions: protein: recombinant; tags: N-terminal GST; dsDNA, one strand shown
Sequence of ETV5 (P41161 whole entry): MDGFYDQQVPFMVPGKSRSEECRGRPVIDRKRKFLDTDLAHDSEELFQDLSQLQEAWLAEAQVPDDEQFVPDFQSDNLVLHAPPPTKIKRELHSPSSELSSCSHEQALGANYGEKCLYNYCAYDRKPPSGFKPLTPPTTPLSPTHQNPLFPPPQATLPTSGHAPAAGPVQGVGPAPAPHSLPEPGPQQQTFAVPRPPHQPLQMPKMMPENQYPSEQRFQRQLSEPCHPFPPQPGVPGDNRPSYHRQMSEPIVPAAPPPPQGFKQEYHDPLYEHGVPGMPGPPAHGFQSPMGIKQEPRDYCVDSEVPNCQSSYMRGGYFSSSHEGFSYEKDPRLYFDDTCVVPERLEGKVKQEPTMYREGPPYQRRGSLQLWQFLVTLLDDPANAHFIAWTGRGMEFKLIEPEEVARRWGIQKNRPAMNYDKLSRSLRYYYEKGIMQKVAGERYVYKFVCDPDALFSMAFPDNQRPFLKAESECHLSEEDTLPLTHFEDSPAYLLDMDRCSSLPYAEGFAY
How it was run: as §1

HSF1 = HSF1 (Homo sapiens, UniProt Q00613 1-529); conditions: protein: recombinant; tags: N-terminal GST; chain copies: 3; dsDNA, one strand shown
Sequence of HSF1 (Q00613 whole entry): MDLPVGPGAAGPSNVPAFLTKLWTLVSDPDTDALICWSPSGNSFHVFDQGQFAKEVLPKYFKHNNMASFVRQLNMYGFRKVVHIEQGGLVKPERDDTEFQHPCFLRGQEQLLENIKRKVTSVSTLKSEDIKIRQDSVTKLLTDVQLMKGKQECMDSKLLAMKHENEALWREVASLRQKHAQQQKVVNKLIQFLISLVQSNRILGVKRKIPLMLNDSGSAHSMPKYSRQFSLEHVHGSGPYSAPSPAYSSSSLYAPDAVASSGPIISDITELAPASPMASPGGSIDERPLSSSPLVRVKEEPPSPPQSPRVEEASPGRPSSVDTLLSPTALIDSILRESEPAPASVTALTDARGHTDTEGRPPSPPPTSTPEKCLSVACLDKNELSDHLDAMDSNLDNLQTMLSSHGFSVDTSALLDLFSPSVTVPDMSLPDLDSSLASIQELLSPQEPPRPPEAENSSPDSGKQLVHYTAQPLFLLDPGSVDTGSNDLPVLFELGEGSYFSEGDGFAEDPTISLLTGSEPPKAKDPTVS
How it was run: as §1

SPIC = molecular target: T8, SPIC (Homo sapiens, UniProt Q8N5J4 1-248); conditions: protein: recombinant; tags: N-terminal GST; dsDNA, one strand shown
T8 sequence: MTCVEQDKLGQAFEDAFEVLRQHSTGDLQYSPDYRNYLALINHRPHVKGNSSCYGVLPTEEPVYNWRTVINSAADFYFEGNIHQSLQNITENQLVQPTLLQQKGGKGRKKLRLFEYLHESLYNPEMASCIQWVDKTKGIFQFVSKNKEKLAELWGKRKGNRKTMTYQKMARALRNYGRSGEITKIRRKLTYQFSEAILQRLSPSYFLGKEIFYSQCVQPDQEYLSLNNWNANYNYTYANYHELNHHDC
How it was run: as §1

ELF4 = ELF4 (Homo sapiens, UniProt Q99607 1-663); conditions: protein: recombinant; tags: N-terminal GST; dsDNA, one strand shown
Sequence of ELF4 (Q99607 whole entry): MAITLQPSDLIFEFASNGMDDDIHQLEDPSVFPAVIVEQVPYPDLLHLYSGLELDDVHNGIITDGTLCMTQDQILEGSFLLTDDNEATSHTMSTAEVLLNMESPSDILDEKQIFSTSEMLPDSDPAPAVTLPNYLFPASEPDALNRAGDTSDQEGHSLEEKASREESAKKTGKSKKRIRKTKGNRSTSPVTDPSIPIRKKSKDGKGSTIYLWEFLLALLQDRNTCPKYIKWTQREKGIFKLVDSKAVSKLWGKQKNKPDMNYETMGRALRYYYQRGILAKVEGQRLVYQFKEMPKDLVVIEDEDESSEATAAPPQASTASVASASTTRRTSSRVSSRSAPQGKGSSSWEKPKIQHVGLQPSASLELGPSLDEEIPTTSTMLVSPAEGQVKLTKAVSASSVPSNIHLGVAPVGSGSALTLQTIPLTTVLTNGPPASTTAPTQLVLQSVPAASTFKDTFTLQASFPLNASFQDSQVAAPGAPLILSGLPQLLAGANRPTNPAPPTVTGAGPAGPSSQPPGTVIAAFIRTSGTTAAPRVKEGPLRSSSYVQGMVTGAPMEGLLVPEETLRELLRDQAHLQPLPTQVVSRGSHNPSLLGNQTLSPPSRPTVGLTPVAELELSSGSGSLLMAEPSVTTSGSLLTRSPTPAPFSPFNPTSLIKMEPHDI
How it was run: as §1

ELK4 = molecular target: T9, ELK4 (Homo sapiens, UniProt P28324-2 1-405); conditions: protein: recombinant; tags: N-terminal GST; dsDNA, one strand shown
T9 sequence: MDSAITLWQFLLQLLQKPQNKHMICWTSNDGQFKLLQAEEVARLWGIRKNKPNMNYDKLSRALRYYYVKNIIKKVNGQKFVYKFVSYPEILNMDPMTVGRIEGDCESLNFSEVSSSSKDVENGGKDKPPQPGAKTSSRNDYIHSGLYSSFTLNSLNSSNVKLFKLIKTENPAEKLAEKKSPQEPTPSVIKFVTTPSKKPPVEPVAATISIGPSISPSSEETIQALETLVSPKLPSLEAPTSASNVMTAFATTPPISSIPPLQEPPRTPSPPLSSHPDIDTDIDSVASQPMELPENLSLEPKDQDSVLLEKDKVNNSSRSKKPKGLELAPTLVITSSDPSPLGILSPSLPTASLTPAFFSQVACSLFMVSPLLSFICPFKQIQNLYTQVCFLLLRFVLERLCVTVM
How it was run: as §1

ETV2 = molecular target: T10, ETV2 (Homo sapiens, UniProt O00321 1-342); conditions: protein: recombinant; tags: N-terminal GST; dsDNA, one strand shown
T10 sequence: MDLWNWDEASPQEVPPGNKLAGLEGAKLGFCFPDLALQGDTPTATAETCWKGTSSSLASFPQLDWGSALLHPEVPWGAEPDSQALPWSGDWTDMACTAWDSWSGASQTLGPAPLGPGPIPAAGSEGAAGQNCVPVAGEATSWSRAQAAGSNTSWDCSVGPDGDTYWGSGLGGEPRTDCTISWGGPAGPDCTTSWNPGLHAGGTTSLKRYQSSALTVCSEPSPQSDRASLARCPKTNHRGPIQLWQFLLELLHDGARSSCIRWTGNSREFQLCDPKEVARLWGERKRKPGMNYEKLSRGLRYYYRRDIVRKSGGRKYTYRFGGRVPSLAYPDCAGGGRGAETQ
How it was run: as §1

ELF3 = molecular target: T11, ELF3 (Homo sapiens, UniProt P78545 1-371); conditions: protein: recombinant; tags: N-terminal GST; dsDNA, one strand shown
T11 sequence: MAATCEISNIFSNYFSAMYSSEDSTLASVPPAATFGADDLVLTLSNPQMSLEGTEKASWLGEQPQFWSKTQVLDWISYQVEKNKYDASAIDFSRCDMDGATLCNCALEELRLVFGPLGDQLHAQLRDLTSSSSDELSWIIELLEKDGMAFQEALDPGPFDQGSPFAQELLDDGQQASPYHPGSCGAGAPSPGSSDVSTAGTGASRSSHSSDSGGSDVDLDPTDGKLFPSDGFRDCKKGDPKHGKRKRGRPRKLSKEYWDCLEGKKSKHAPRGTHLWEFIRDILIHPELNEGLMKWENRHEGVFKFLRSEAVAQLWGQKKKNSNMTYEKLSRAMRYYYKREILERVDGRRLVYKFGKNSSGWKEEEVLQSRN
How it was run: as §1

ETV1 = ETV1 (Homo sapiens, UniProt P50549 1-477); conditions: protein: recombinant; tags: N-terminal GST; dsDNA, one strand shown
Sequence of ETV1 (P50549 whole entry): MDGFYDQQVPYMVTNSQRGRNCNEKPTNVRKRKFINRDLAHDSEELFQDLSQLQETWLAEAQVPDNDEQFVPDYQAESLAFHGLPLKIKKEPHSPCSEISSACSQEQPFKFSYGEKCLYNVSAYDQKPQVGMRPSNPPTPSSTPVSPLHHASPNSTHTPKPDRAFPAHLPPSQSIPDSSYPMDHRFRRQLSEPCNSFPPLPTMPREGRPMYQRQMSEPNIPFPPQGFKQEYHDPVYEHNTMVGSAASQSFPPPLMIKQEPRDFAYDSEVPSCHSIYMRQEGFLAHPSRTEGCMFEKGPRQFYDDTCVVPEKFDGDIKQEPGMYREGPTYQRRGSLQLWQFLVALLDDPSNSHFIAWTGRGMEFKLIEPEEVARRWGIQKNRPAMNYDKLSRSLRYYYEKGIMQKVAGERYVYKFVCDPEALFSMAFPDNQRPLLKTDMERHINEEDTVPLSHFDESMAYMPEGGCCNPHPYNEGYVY
How it was run: as §1

TCGTAC
binding signal (FLI1): 1.13 fold enrichment (6-mer frequency, TF over GST control)
binding signal (ELK1): 1.13 fold enrichment (6-mer frequency, TF over GST control)
binding signal (GABPA): 1.18 fold enrichment (6-mer frequency, TF over GST control)
binding signal (ERG): 1.06 fold enrichment (6-mer frequency, TF over GST control)
binding signal (ELF1): 1.14 fold enrichment (6-mer frequency, TF over GST control)
binding signal (EHF): 1.14 fold enrichment (6-mer frequency, TF over GST control)
binding signal (SPI1): 1.06 fold enrichment (6-mer frequency, TF over GST control)
binding signal (SPIB): 1.04 fold enrichment (6-mer frequency, TF over GST control)
binding signal (ELK3): 1.11 fold enrichment (6-mer frequency, TF over GST control)
binding signal (FEV): 1.13 fold enrichment (6-mer frequency, TF over GST control)
binding signal (ETV5): 1.13 fold enrichment (6-mer frequency, TF over GST control)
binding signal (HSF1): 1.06 fold enrichment (6-mer frequency, TF over GST control)
binding signal (SPIC): 1.09 fold enrichment (6-mer frequency, TF over GST control)
binding signal (ELF4): 1.14 fold enrichment (6-mer frequency, TF over GST control)
binding signal (ELK4): 1.03 fold enrichment (6-mer frequency, TF over GST control)
binding signal (ETV2): 1.22 fold enrichment (6-mer frequency, TF over GST control)
binding signal (ELF3): 1.22 fold enrichment (6-mer frequency, TF over GST control)
binding signal (ETV1): 1.18 fold enrichment (6-mer frequency, TF over GST control)
